# Tau FP inhib = qHTS for Inhibitors of Tau Fibril Formation, Fluorescence Polarization. Microtubule-associated protein tau (Homo sapiens), P10636. K18 P301L tau heparin fibrillization, Alexa594 FP, 6 h. Potency, µM (top dose mostly 57.7 µM), inactives show at the top dose activity, negative = inhibition, actives largely listed as inhibitors. hit rate 0.39% among 280,000. AID 1468, 2008; also: potency is read from the fitted curve at half-maximal effect; nearly all actives have a fitted effect of over 55% in size
# Target sequence (P10636 561-689 P618L limits assumed): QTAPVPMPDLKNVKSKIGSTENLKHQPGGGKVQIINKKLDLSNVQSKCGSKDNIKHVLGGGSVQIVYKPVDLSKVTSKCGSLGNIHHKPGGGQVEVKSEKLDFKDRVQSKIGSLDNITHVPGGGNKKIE
#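 Human K18 P301L fragment (15 uM unlabeled plus 0.24 uM Alexa 594-labeled) in 100 mM sodium acetate pH 7 with compound, aggregation induced by 20 uM heparin for 6 hr at 37 C. ThT (30 uM) added for 1 hr, then Alexa 594 FP read.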
# Tau ThT inhib = qHTS for Inhibitors of Tau Fibril Formation, Thioflavin T Binding; Microtubule-associated protein tau (Homo sapiens), P10636; recombinant tau K18 P301L, heparin-induced fibrillization, ThT fluorescence; Potency, µM (doses to about 57.4 µM), for inactives: top-dose activity, negative = inhibition, hits mostly inhibitors; hit rate 2.1% among 270,000; AID 1460, 2008; also: potency is read from the fitted curve at half-maximal effect; nearly all actives have a fitted effect of over 55% in size
#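 Aggregation was driven by heparin (20 uM final) acting on recombinant tau […] bearing P301L in 100 mM sodium acetate pH 7; fibrils were detected with Thioflavin T.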
# FBPA coupling cs = qHTS Assay for Inhibitors of Fructose-1,6-bisphosphate Aldolase from Giardia Lamblia: Coupling assay counterscreen | coupling enzyme system counterscreen, AmpLite Red fluorescence | activity change, negative = inhibition, % at 58.2 µM, hits read low | hit rate 0.67% among 290,000 | AID 2472, 2010; in the data active = activity change below about -30%
#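 Final compound at 57.5 uM, incubated 10 min at RT with coupling enzyme reagent (glyceraldehyde-3-phosphate), then 20 min with substrate and AmpLite Red detection. Fluorescence read at 525/598 nm; tests interference with the coupling assay, not aldolase inhibition.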
# G9a block = qHTS Assay for Inhibitors of Histone Lysine Methyltransferase G9a. Histone-lysine N-methyltransferase EHMT2 (Homo sapiens), Q96KQ7. G9a H3K9 monomethylation, AlphaScreen, 2 h. Potency, µM (series often up to 102 µM), without a hit: at the highest dose activity, negative = inhibition, usual class: inhibitors. hit rate 8.8% among 350,000. AID 504332, 2011; also: potency is read from the fitted curve at half-maximal effect; nearly all actives have a fitted effect of over 75% in size
# Target sequence (Q96KQ7 913-1193 limits assumed): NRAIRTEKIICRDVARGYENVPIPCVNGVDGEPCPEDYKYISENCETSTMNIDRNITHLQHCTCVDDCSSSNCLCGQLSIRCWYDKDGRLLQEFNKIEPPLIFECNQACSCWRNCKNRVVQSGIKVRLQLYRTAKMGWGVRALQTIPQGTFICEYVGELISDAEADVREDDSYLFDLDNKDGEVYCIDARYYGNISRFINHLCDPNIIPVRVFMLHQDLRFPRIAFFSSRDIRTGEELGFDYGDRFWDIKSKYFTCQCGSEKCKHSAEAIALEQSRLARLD
#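 AlphaScreen read-out: biotin-H3K9 peptide (500 nM) methylation by 20 nM enzyme with 20 uM SAM, 2 h at room temperature after 15 min compound preincubation; anti-monomethyl H3K9 antibody plus donor/acceptor beads, 10 min dark.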
# Sfp inh = qHTS Assay for Inhibitors of Bacillus subtilis Sfp phosphopantetheinyl transferase (PPTase); hit rate 3.5% among 310,000; Potency, µM, for the others: largest response in the series, negative = inhibition, usual class: inhibitors; Biochemical Sfp PPTase activity, qHTS; 4'-phosphopantetheinyl transferase ffp (Bacillus subtilis), Q9F4F7;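 also: the enzyme is Sfp with the accession as filed and its product quenches rhodamine fluorescence; potency is read from the fitted curve at half-maximal effect; 0% = enzyme reaction without inhibitor and -100% = no enzyme wells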
#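 Buffer: 50 mM Hepes-Na pH 7.6, 10 mM MgCl2, 0.01% Nonidet P-40, 0.01% BSA. Enzyme 15 nM, pre-exposed to compound 15 min; substrates then added and fluorescence change tracked over 30 min.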
# Tau fluor cs = Counterscreen qHTS for Inhibitors of Tau Fibril Formation, Fluorescence Polarization; tau K18 P301L (four-repeat tau fragment) Alexa594 fluorescence, heparin fibrillization; Potency, µM (doses to about 57.7 µM), inactives show at the top dose activity change, negative = decrease; hit rate 0.93% among 280,000; AID 1463, 2008; also: potency is read from the fitted curve at half-maximal effect; nearly all actives have a fitted effect of over 55% in size
#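 Human K18 P301L tau (15 uM unlabeled plus 0.24 uM Alexa 594-labeled, final) in 100 mM sodium acetate pH 7 was mixed with compound and 20 uM heparin and incubated 6 hr at 37 C.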
# * hit, by the source's call; ? = inconclusive; . = no result given; [ ] = another dose, or the depositor's remark. Shown are actives, neighbours in structure and some others; about 11% of the full set was active somewhere. Unless noted, calls follow the shape of the dose curve; as a rule, active = well fitted curve in the direction sought with a large enough effect; inconclusive = small, poorly fitted or top-dose-only effect, or another doubt; inactive = no such curve, though single readings can be large; an effect the other way counts as inactive or inconclusive. Unless noted, % is scaled to controls: 0 for no effect and ±100 for the full control effect.
SMILES,Tau FP inhib,Tau ThT inhib,FBPA coupling cs,G9a block,Sfp inh,Tau fluor cs
Cc1cccc(CNC(=O)c2ccc3c(c2)c(C)c(C)n3Cc2ccccc2)c1,4.0%,1.1%,.,-31.7%[59 µM],.,-7.9%
CN1CCN(c2ccc(NC(=S)NC(=O)c3cccc4ccccc34)cc2)CC1,.,.,-1.2,22.4µM*,-24.9%,.
CC1(C)CC(=O)C=C(Nc2ccc(F)cc2)C1,-0.4%,0.6%,-0.1,19.2%[12.7 µM],-4.2%,-1.2%
S=c1[nH]ccn1Cc1ccccc1,1.3%,1.0%,0.7,6.31µM*,-25.9%,8.7%
CCOC(=O)N1CCC(N(CCN(C)C)C(=S)Nc2ccccc2Cl)CC1,-5.2%,-0.6%,0.2,27.3%[59 µM],9.8%,-12.1%
CC1(C)CC(=O)C2=C(C1)N(c1ccc(F)cc1)C(N)=C(C#N)C2c1cccs1 (centres undefined),3.3%,-2.1%,.,25.3%[0.501 µM],-0.3%,-9.2%
CCOc1ccc(/C=C/C(=O)c2c(O)c3ccccc3oc2=O)cc1,2.5%,?,7.4,-6.8%,11.8%,1.0%
CCN1C(=O)/C(=C2/Sc3ccccc3N2CC)SC1=S,.,.,6.2,.,-4.0%,.
Cc1cc(C)n(C(=O)c2ccc([N+](=O)[O-])cc2Cl)n1,.,.,-0.7,?,7.3%,.
CCOc1ccccc1CNC(=O)C1CCN(c2nnc(C)c3c(C)n(-c4ccc(C)cc4)nc23)CC1,1.2%,-0.1%,0.8,-43.3%,1.6%,7.6%
CN(C)c1ccc(-c2nnn(CC(=O)Nc3ccccc3N3CCOCC3)n2)cc1,11.0%,?,-7.0,50.1µM*,-1.5%,-27.9%
COc1cc2c(cc1OC)C(c1ccc(-c3ccccc3Cl)o1)=NCC2,7.1%,?,-1.7,7.08µM*,-17.9%,-17.4%
O=C(Nc1ccc(C(=O)N2CCN(c3ccccc3F)CC2)cc1)c1nsc2ccccc12,-2.1%,-7.8%,.,5.1%[59 µM],.,-15.8%
COc1ccc(CC(=O)NCc2n[nH]c(=S)n2C)cc1,-4.4%,-10.5%,-1.6,44.7µM*,-26.2%,-9.8%
CN1CCN/C1=C(/C(Cl)=C(Cl)Cl)[N+](=O)[O-],?,?,1.9,12.6µM*,-2.9%,-11.1%
Oc1c(Cl)cc(Cl)cc1C(C#Cc1ccccc1)N1CCOCC1 (centres undefined),-4.3%,14.1µM*,0.4,?,-5.5%,?
COc1ccc(N2CCN(c3cc(C)c4ccccc4n3)CC2)cc1,9.1%,?,0.0,10µM*,13.3%,-27.9%
O=C(COC(=O)c1cccc(Cl)c1)Nc1cc(Cl)ccc1Oc1ccccc1,-1.5%,-7.1%,-1.1,87.5%[59 µM],2.6%,-23.9%
O=S(=O)(Cc1ccccc1)Nc1ccccc1Br,.,.,-0.6,-1.6%,15.1%,.
O=C(NCc1ccc2c(c1)OCO2)c1nc(S(=O)(=O)Cc2ccccc2)ncc1Cl,.,.,.,50.1µM*,?,.
Fc1ccc(N2CCN(C3=Nc4cccc5cccc3c45)CC2)cc1,-1.0%,4.47µM*,-4.5,39.8µM*,7.5%,-24.3%
CC(C)CN(C(=O)CC1OC(=O)c2ccccc21)c1c(N)n(Cc2ccccc2)c(=O)[nH]c1=O (centres undefined),.,.,.,56.2µM*,.,.
Cc1cc(C(=O)NC2CCCN(Cc3ccccc3F)C2)n[nH]1 (centres undefined),.,.,.,-4.6%,7.2%,.
Cc1cc(-c2nnco2)c(C)n1-c1ccc(F)cc1,6.6%,-7.1%,-1.2,-5.1%[59 µM],11.3%,-0.2%
Cc1ccccc1NC(=O)CON=C(N)c1ccccc1,.,.,.,8.7%[59 µM],.,.
SMILES,Tau FP inhib,Tau ThT inhib,FBPA coupling cs,G9a block,Sfp inh,Tau fluor cs
CC1C/C(=N\NC(=O)c2cccnc2)CC(C)(C)C1 (centres undefined),-1.6%,-4.6%,2.1,1.7%,-9.8%,-0.2%
COc1ccc(C(C)NC(=S)NC2CCCC2)cc1OC (centres undefined),-7.8%,-2.7%,3.8,17.8µM*,-7.8%,-7.4%
CC(=O)c1ccc(NC(=S)Nc2ccc(Br)c(Cl)c2)cc1,?,8.9%,2.3,-9.6%,6.7%,?
COc1cc(C2Nc3ccccc3NC3=C2C(=O)CC(C)(C)C3)cc(OC)c1OC(C)=O (centres undefined),.,.,-1.6,50.1µM*,11.8%,.
Cc1ccccc1NC(=O)Cc1nnc(N)s1,0.0%,-0.1%,1.7,-27.6%,15.8%,3.3%
CN(C)c1cccc2c1c(NS(=O)(=O)c1cn(C)cn1)nn2C,.,.,.,8.91µM*,31.6µM*,.
O=C1C[C@@H](O)[C@@H](O)[C@H]2[C@@H]3C(=O)N(Cc4ccccc4)C(=O)[C@@H]3CC[C@H]12,-4.6%[11.6 µM],-3.9%[11.5 µM],-0.2,.,4.6%,-2.9%[11.6 µM]
N#C/C(=C\c1cccc(O)c1)c1nc2ccccc2o1,?,?,-3.1,-26.2%,79.4µM*,?
O=C(NC(=S)Nc1ccccc1Cl)c1cncc(Br)c1,.,.,-1.3,.,1.7%,.
CCC1CCCCN1S(=O)(=O)c1ccc(NC(=O)c2nc(S(C)(=O)=O)ncc2Cl)cc1 (centres undefined),.,.,0.0,39.8µM*,25.1µM*,.
CN(C)Cc1cccc([N+](=O)[O-])c1O,3.0%,-7.9%,-0.9,50.1µM*,8.3%,-9.2%
O=[N+]([O-])c1ccc(O)c(/C=N/n2cnnc2)c1,-6.9%,-11.6%,6.8,44.7µM*,-0.4%,-6.6%
CCOC(=O)c1[nH]cnc1C(=O)Nc1ccc(C)cc1,1.9%,-6.2%,-0.9,?,15.1%,-2.0%
COc1ccc(N2CC(C(=O)Nc3nnc(SCc4cccnc4)s3)CC2=O)cc1 (centres undefined),.,.,.,50.1µM*,-14.7%,.
CN(C)c1ccc(C(CNS(=O)(=O)c2ccc(F)c(F)c2)c2c[nH]c3ccccc23)cc1 (centres undefined),3.3%,4.2%,-0.2,39.8µM*,3.7%,7.8%
COc1ccc(N2CCN(C(=O)CN(Cc3ccccc3)S(C)(=O)=O)CC2)cc1,-1.6%,-8.5%,2.5,50.1µM*,-2.1%,-12.9%
Cc1c2c(nc3ccccc13)CC(C)(C)CC2=O,8.0%,0.7%,2.4,-39.4%,26.9%,3.8%
Cc1cccc(Cn2c(COc3ccc(Cl)cc3)nc3ccccc32)c1,-17.5%,?,.,-27.9%[59 µM],.,-1.2%
CC(C)n1c(O)c(N=NC(=O)Cc2csc(N3CCOCC3)n2)c2ccccc21,-5.8%,?,-0.1,?,-2.3%,-11.5%
O=C(O)CNC(=O)c1ccccc1Br,-0.2%,3.1%,5.3,10.9%,18.0%,5.8%

# Screening results (PubChem)
